Screening results from PubChem BioAssay.
MITF primary = inhibitors of human MITF; inhibition, % at 2.6 µM; AlphaScreen MITF homodimerization, bead proximity signal; 650,000 tested, 0.91% active; AID 1259374; in the data active means inhibition above about 50%
TEAD-YAP block = TEAD-YAP interaction inhibition; inhibition, % at 9.12 µM; HEK-TIYL cells, TEAD-Gal4/YAP UAS-luciferase luminescence; AID 1259422; 640,000 tested, 1.4% active; in the data active means inhibition above about 32%
FBW7 activator = activators of human E3 ligase FBW7. Q969H0. AlphaScreen FBW7–phospho-cyclin E peptide binding, activator screen. normalized activity (activation), % at 26.1 µM. 650,000 tested, 0.13% active; in the data active means normalized activity above about 1.9%;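 further: purified mutant Fbw7 with reduced substrate affinity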
GPR151 activ = human GPR151 activation; Q8TDV0; PathHunter beta-arrestin GPR151 cells, luminescence; activation, % at 11.2 µM; 650,000 tested, 1% active; AID 1508602; in the data active means activation above about 4.9%
Target sequence (Q8TDV0 whole entry, looked up): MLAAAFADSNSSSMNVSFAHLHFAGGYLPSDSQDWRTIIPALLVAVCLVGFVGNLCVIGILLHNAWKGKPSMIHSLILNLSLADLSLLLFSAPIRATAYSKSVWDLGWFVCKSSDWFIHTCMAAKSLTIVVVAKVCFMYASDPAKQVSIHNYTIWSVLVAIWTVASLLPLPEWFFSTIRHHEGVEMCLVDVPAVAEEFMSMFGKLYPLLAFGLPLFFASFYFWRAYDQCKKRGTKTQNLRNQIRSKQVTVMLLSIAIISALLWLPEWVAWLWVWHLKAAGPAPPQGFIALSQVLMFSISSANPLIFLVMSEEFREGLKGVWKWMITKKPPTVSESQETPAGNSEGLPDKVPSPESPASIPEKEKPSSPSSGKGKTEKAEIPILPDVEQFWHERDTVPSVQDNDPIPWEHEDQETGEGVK
GPR151 confirm = human GPR151 activation, confirmation screen | AID 1508609 | GPR151 PathHunter beta-arrestin cells, luminescence, 90 min; % of EA-reagent control over plate median | shares compounds with GPR151 activ | 6,700 tested, under 10 active | activation, % at 11.2 µM;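 active means mean percent activation across replicates above the confirmation screen cutoff of 4.91%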
GPR119 counter = counter-screen for GPR151 activators: effect on human GPR119; shares compounds with GPR151 activ; GPR119 PathHunter beta-arrestin cells, luminescence, 90 min; 0 = compound-well median, 100 = enzyme-acceptor control; activation, % at 11.2 µM; 6,700 tested, 0.3% active;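 active means mean percent activation in the counterscreen above 29.09%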;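 further: counterscreen on off-target GPR119 to flag nonselective hits from the GPR151 activator screen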
Each line names hits and unclear results; the compound was inactive in the other large screens (follow-up assays come after a bar, where shown). Compounds with a hit are over-represented: about 3.5% of the library has one in this group of screens.

CC(=O)C(Sc1ccc(C)cc1)C(C)=O	none
O=C(O)c1cc(C2COc3ccccc3O2)nc2ccc(-c3cn[nH]c3)cc12 (stereo not drawn)	GPR151 activ 13 | GPR151 confirm inactive | GPR119 counter inactive
CC(C)n1cnc2c(NCCO)nc(-c3cccc(N)c3)nc21	none
Cc1cccc(CN2C(=O)CCC2CCNCc2ccccc2F)c1 (stereo not drawn)	GPR151 activ 7.1 | GPR151 confirm inactive | GPR119 counter inactive
CCOC(=O)N1CCC(N(CCOC)C(=S)Nc2cccc(OC)c2)CC1	GPR151 activ 8.6 | GPR151 confirm inactive | GPR119 counter inactive
CCOC(=O)Cn1cc(C=O)c2ccccc21	none
O=C1C(=Cc2ccccc2I)C(=O)c2ccccc21	none
COc1ccc(S(=O)(=O)NNC(=O)Nc2ccc(Cl)cc2)cc1	GPR151 activ 8.3 | GPR151 confirm inactive | GPR119 counter inactive
Cc1cc(C)nc(Nc2n[nH]c(COc3ccccc3)n2)n1	GPR151 activ 5.7 | GPR151 confirm inactive | GPR119 counter inactive
COc1cc(Nc2ccnc(Nc3cccc(N(C)C)c3)n2)cc(OC)c1OC	none
COc1ccc(NC(=O)CCCC(=O)OCC(F)(F)C(F)F)cc1	GPR151 activ 5.0 | GPR151 confirm inactive | GPR119 counter inactive
CN1CCCN(Cc2ccc(F)cc2)CC1	GPR151 activ 6.0 | GPR151 confirm inactive | GPR119 counter inactive
O=C(Nc1ccc([N+](=O)[O-])cc1Cl)c1cnn2cc(Br)cnc12	GPR151 activ 7.2 | GPR151 confirm inactive | GPR119 counter inactive
NC(=O)c1cc2ccccc2oc1=Nc1cccc2ccccc12	none
COc1cc(OC)nc(Oc2cccc(C)c2/C=N/NC(=O)c2ccccn2)n1	GPR151 activ 6.0 | GPR151 confirm inactive | GPR119 counter inactive
CCC1CCCCN1S(=O)(=O)c1ccc(C(=O)Nc2nccs2)cc1 (stereo not drawn)	GPR151 activ 5.1 | GPR151 confirm inactive | GPR119 counter inactive
CCOC(=O)c1sc(NC(=O)c2cc([N+](=O)[O-])ccc2Sc2nnnn2C)cc1C	none
CC(C)N1CCC(N2CCN(Cc3ccc(-c4ccc(Cl)cc4)o3)CC2CCO)CC1 (stereo not drawn)	GPR151 activ 6.6 | GPR151 confirm inactive | GPR119 counter inactive
C=Cc1ccc(Cn2c(C(=O)OC)c(NC(C)=O)c3c(C)c(C)sc32)cc1	GPR151 activ 5.4 | GPR151 confirm inactive | GPR119 counter inactive
CC(C)N(CCNc1nc(-c2cccc(N)c2)nc2c1ncn2CCN1CCCC1=O)C(C)C	none
COc1cc2c(cc1OC)C(c1ccc(OC(C)C)cc1)CC(=O)N2 (stereo not drawn)	none
Cc1c(NC(=S)N(C)CCC#N)c(=O)n(-c2ccccc2)n1C	none
CCCn1c2ccccc2c2cnn(CC(=O)NCc3ccc(F)cc3)c(=O)c21	none
COC(=O)c1cc(Nc2cccc(F)c2)c2cccc(OC)c2n1	GPR151 activ 7.9 | GPR151 confirm inactive | GPR119 counter inactive
Cc1nonc1NC(=O)c1sc2nc3ccc(C(C)C)cc3cc2c1N	none
COC(=O)c1c(NC(=O)c2ccc3c(c2)OCO3)sc(C(=O)N2CCCCC2)c1C	GPR151 activ 7.5 | GPR151 confirm inactive | GPR119 counter inactive
O=C(Nc1ccccc1)c1ccc(Cl)c(S(=O)(=O)NCc2ccccc2)c1	GPR151 activ 8.2 | GPR151 confirm inactive | GPR119 counter inactive
CS(=O)(=O)NCc1nc(NC2CCCC2)c2cc(Cl)ccc2n1	none
Cc1ccc(NC(=O)COc2ccccc2)c(N)c1	none
Cc1cc(-c2nnc3n2CCC3)c(C)n1-c1ccccc1	GPR151 activ 5.7 | GPR151 confirm inactive | GPR119 counter inactive
O=C(CN1Cc2ccccc2OC(c2ccccc2F)C1)N1CCCC1c1n[nH]c(=O)[nH]1 (stereo not drawn)	GPR151 activ 7.5 | GPR151 confirm inactive | GPR119 counter inactive
Cc1ccc(OC(=O)c2cc(S(=O)(=O)N3CCOCC3)c(Cl)cc2Cl)c(-n2nc3ccccc3n2)c1	none
CCc1ccc(OCC(=O)NCc2ccccc2OC)cc1	GPR151 activ 5.1 | GPR151 confirm inactive | GPR119 counter inactive
COC(=O)c1c(NC(=S)N2CCN(S(C)(=O)=O)CC2)sc2c1CCCCCC2	GPR151 activ 6.7 | GPR151 confirm inactive | GPR119 counter inactive
CCCNc1ccnc2c(-c3ccc(N(C)C)cc3)cnn12	none
O=C(CN1CCC(c2cccnc2)CC1)Nc1nccs1	none
CN(CCCNS(=O)(=O)c1ccc2[nH]c(=O)ccc2c1)Cc1ccccc1	none
CCCn1nnnc1SCC(=O)Nc1nc(-c2ccc(F)cc2)cs1	none
C=CCn1c(=O)/c(=C2/SC(C)=C(C)N2CC)s/c1=C1/C(=O)N(C)C(=S)N1C	none
Cc1ccccc1Cc1c(C)nc2c(C(=O)NC3CCCC(C)C3C)cnn2c1C (stereo not drawn)	none
O=C1NC(=O)c2cc(N3Cc4ccccc4C3)ccc21	none
Cc1cccc(C(=O)O/N=C(\N)c2ccc([N+](=O)[O-])cc2)c1	GPR151 activ 5.6 | GPR151 confirm inactive | GPR119 counter inactive
CCOc1ccc(NC(=O)c2nnn(-c3ccccc3OC)c2C)cc1	GPR151 activ 5.7 | GPR151 confirm inactive | GPR119 counter inactive
Cc1ccc(C)c(OCC(=O)Nc2c(C)cccc2C(C)C)c1C	none
Cc1ccc(C)c(Nc2nc(NCc3ccco3)nc3nccnc23)c1	none
COc1ccccc1CNC(=O)C1c2ccccc2Oc2ccccc21	none
O=C1CN(C(=O)COC(=O)c2c3c(nc4ccccc24)CCCCC3)c2ccccc2N1	none
CCCCCC1CC1C(=O)N/N=C/c1ccc(C)o1 (stereo not drawn)	none
COC(=O)c1ccc(/C=C2\NC(=S)N(c3ccc(OC)cc3)C2=O)cc1	GPR151 activ 6.7 | GPR151 confirm inactive | GPR119 counter inactive
CC(=O)c1ccc(N2CCN(C(=O)c3ccc4c(c3)OCO4)CC2)cc1	none
CCSc1ccccc1C(=O)Nc1ccncc1	GPR151 activ 5.0 | GPR151 confirm inactive | GPR119 counter inactive
COc1cc(C(=O)NNC(=O)CCN2CCCCC2)cc(OC)c1OC	GPR151 activ 4.9 | GPR151 confirm inactive | GPR119 counter inactive
Cc1c(Cl)cccc1NC(=O)c1ccc(C(C)(C)C)cc1	none
CC(NC(=O)c1ccc2c(c1)OCO2)C1CCCO1 (stereo not drawn)	GPR151 activ 5.5 | GPR151 confirm inactive | GPR119 counter inactive
O=C(NCc1ccc(F)cc1)c1ccc2nc(-c3cccs3)c(-c3cccs3)nc2c1	GPR151 activ 4.9 | GPR151 confirm inactive | GPR119 counter inactive
CCOc1ccc(NC(=O)c2cccnc2)c([N+](=O)[O-])c1	TEAD-YAP block 46, GPR151 activ 5.8 | GPR151 confirm inactive | GPR119 counter inactive
